# Screening data: PubChem BioAssay, several laboratories
# hDAT+cocaine: changed human dopamine transporter uptake under cocaine IC80 | LLC-PK1 hDAT cells, [14C]-dopamine uptake with cocaine IC80; actives deviate in either direction | B-score at 10 µM | 1.3% of 110,000 active | AID 449768;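 active means Z score or B-score, a plate-position-corrected score, falls beyond the plate's 99.7% confidence bounds, in either direction; inactive means both scores lie inside the 99.7% bounds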
# Target sequence (Q01959 whole entry, looked up): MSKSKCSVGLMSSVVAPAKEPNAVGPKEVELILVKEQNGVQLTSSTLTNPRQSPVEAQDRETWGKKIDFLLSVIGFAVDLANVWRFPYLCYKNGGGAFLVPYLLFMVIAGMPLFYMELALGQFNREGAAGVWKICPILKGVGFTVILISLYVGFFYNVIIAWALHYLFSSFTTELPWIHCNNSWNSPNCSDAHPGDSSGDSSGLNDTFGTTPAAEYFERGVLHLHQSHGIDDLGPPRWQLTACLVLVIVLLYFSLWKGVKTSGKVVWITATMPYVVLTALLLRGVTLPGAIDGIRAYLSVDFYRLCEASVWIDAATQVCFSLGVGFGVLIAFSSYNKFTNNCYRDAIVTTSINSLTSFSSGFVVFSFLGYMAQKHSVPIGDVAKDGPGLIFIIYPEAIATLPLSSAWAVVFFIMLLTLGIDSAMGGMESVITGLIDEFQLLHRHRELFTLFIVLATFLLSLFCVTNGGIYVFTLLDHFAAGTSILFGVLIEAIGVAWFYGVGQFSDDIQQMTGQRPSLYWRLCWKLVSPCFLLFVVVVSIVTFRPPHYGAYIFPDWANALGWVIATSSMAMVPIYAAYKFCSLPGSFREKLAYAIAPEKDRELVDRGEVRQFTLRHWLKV
# HCT116 PTEN-null: suppresses growth of cells with PTEN deletion; 1.2% of 140,000 active; viability, % at 10 µM; AID 827; HCT116 PTEN-null viability, CellTiter-Glo, 60 h; hits give low values;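 active means viability at or below a set limit, 4 SD under the median of all tested compounds, cut at about 3.7% in these data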;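 further: PTEN knockout HCT116 line with beta catenin targeted HCT116 as companion control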
# WT yeast gro inh: growth inhibition of WT yeast, mitochondrial fusion screen; 2.1% of 190,000 active; inhibition, % at 10 µM; AID 1362; mitochondrial fusion phenotypic screen, WT strain; in the data active means inhibition above about 58%; tested in S. cerevisiae
# HCT116 bCat-KO: beta-catenin-lacking colon tumor cell growth suppression. HCT116 beta-catenin knockout viability, CellTiter-Glo, 60 h; hits give low values. viability, % at 10 µM. 1.5% of 140,000 active;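 active means viability at or under a set limit, the compound median less 4 SD, cut at about 6% in these data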
# A number is an active result; i = inactive; nt = no result shown. A selection: hits, their analogues and other compounds. The true share with any hit is near 3.6%.
SMILES,hDAT+cocaine,HCT116 PTEN-null,WT yeast gro inh,HCT116 bCat-KO
COc1cc(/C=C(/C#N)c2nc3ccccc3[nH]2)ccc1OCC(=O)Nc1ccccc1C(C)C,i,0.7,i,1.2
COc1cc(/C=N/NC(=O)c2c(-c3ccccc3)noc2C)ccc1O,i,i,i,i
CCCn1c(N2CCN(Cc3cccc(C)c3)CC2)nc2c1c(=O)[nH]c(=O)n2C,i,i,i,i
CC(NC(=O)Nc1nnc(C(F)(F)F)s1)(C(F)(F)F)C(F)(F)F,i,1.8,70,2.4
COc1ccc(/C=N/Nc2cc(C)nc(-n3nc(C)cc3C)n2)c(OC)c1,nt,2.4,i,2.6
CCOC(=O)Cn1nc(C)n(-c2ccccc2)c1=O,i,i,i,i
COC(C[C@@H]1O[C@H]1[C@H](O)[C@@H](C)OCc1ccccc1)OC,i,nt,nt,nt
CCN(CC)c1ccc(/C=N/Nc2nc3ccccc3[nH]2)cc1,nt,1.6,79,2.8
Cc1cccc(OCc2n[nH]c(=S)n2-c2ccccc2)c1,nt,nt,i,nt
O=C(CCCc1cccs1)Nc1ccc2c(c1)OCO2,nt,nt,i,nt
Cc1ccc(OCCCC(=O)Nc2nnc(C3CCCO3)s2)c(C)c1 (centres undefined),nt,nt,i,nt
COc1ccc(-n2c(C)cc(-c3csc(N)n3)c2C)cc1,nt,i,i,i
Cc1ccc(NC(=O)CN(C)CC(=O)Nc2ccccc2-c2ccccc2)cc1,nt,nt,i,nt
CCCC(NC(=S)NCC1CCCO1)C12CC3CC(CC(C3)C1)C2 (centres undefined),nt,nt,79,nt
CCC(=O)NCCCc1nc(-c2ccccc2)no1,i,nt,nt,nt
Cc1ccc2cccc(Oc3cnccn3)c2n1,-1.89,i,i,i
N#CCCN1CCN(C(=S)c2ccc(-c3cccc(Cl)c3)o2)CC1,2.4,i,i,i
OCCNCC12CC3CC(CC(C3)C1)C2,nt,nt,i,nt
CC(/C=N\Nc1nnc2c(n1)[nH]c1c(C)cccc12)=C\c1ccco1,i,2.4,i,2.1
Cc1[nH]c2ccccc2c1C(=O)COC(=O)c1c(-c2c(F)cccc2Cl)noc1C,nt,i,85.3,i
CC1CCCN(S(=O)(=O)c2ccc(S(=O)(=O)N3CCCN(Cc4ccccc4)C3)cc2)C1 (centres undefined),i,nt,nt,nt
CC(NC(=O)Cn1ncc(Cl)c(Cl)c1=O)C12CC3CC(CC(C3)C1)C2 (centres undefined),nt,1.4,64,1.2
Cc1nc2cc(F)ccc2n1C1CCN(C(=O)c2c(F)cccc2F)CC1,nt,nt,i,nt
Cc1ccc2oc3c(c(=O)c2c1)C(c1cccc(Br)c1)N(Cc1ccco1)C3=O (centres undefined),i,i,i,i
O=C(NCc1ccco1)c1ccc(COc2cccc3ccccc23)cc1,nt,i,i,i
SMILES,hDAT+cocaine,HCT116 PTEN-null,WT yeast gro inh,HCT116 bCat-KO
COc1ccc(NC(=O)c2ccc(Cl)c(S(=O)(=O)N3CCc4ccccc4C3)c2)cn1,i,i,58,i
CC(=O)OCCCNc1cc(SCc2ccco2)c2nonc2c1[N+](=O)[O-],nt,3.5,i,2.3
COc1cccc2sc(Nc3nnc(-c4ccccc4Cl)o3)nc12,i,i,i,i
COCCn1c(N)c(S(=O)(=O)c2cccs2)c2nc3ccccc3nc21,i,i,i,i
COc1ccc2c(COC(=O)CCS(=O)(=O)c3ccccc3)cc(=O)oc2c1,nt,nt,i,nt
CC1(C)Cc2nc3sc4c(=O)n(CC(N)=O)cnc4c3cc2CO1,nt,i,i,i
CCCCNCC#CCOc1cc(C)ccc1C(C)C,nt,nt,74,nt
COc1cc(OC)nc(Oc2ccccc2C(=O)Oc2ccc(F)cc2Cl)n1,i,i,69,i
COc1ccc(CN2CCC(CO)(Cc3cccc(C(F)(F)F)c3)CC2)cc1Cn1cccn1,nt,nt,i,nt
COC(=O)c1sccc1NC(=S)N1CCN(C)CC1,nt,nt,i,nt
COc1cccc(C2NC(=O)c3ccccc3O2)c1OCc1ccccc1F (centres undefined),nt,nt,i,nt
COC(=O)c1ccc(=O)c2nc3/c(=C/O)c(O)cc(=O)c3[nH]c12,i,nt,nt,nt
CCO[C@H]1OC(C(=O)NCc2nc3ccccc3[nH]2)=C[C@@H](c2ccc3c(c2)OCO3)[C@@H]1CCCO,2.7,nt,nt,nt
COc1ccccc1Nc1nc(N)nc(CSC(=S)N2CCCCC2C)n1 (centres undefined),nt,i,i,i
COc1cccc2c1C(=O)c1c(O)c3c(c(O)c1C2=O)C[C@@](O)(C(C)=O)C[C@@H]3O[C@H]1C[C@H](N)[C@H](O)[C@H](C)O1,nt,0.8,67,0.8
CCOC(=O)C1CCN(C(=O)c2c(C)oc3c2C(=O)c2ccccc2C3=O)CC1,i,0.7,i,1.1
O=C(Nc1ccc(Cl)cc1)N1CCC(c2nc(-c3cccs3)no2)CC1,i,i,i,i
CC1CCN(S(=O)(=O)c2ccc(Oc3ccc([N+](=O)[O-])cc3)cc2)CC1,nt,i,61,i
COc1ccc(C(=O)/C=C/C(=O)N(CC(=O)NC2CCCCC2)Cc2cccs2)c(O)c1,nt,nt,64.9,nt
COc1ccc(C(CC(=O)c2ccc(O)cc2)S(=O)(=O)c2ccc(C)cc2)cc1 (centres undefined),i,i,i,6.0
O=C(O)CCCN1C(=O)c2ccc(Oc3cccc([N+](=O)[O-])c3)cc2C1=O,nt,nt,i,nt
Cc1ccc(NC(=S)Nc2cccc3cnccc23)cc1,nt,nt,i,nt
CC(/C=N/Nc1nc2ccccc2[nH]1)=C\c1ccccc1,nt,i,90,i
Cc1ccc(Cn2c(C(CO)Nc3nc(-c4ccc(F)cc4)cs3)nc3ccccc32)cc1 (centres undefined),i,nt,nt,nt
O=C(CSc1ncccn1)N1CCC(Cc2ccccc2)CC1,nt,nt,i,nt
SMILES,hDAT+cocaine,HCT116 PTEN-null,WT yeast gro inh,HCT116 bCat-KO
COc1ccc(C(=O)N/N=C/c2cccc3cccnc23)cc1,nt,i,i,4.9
O=C1CC2(CCCC2)Oc2ccccc21,i,nt,nt,nt
CCn1c(=O)cc(C(=O)OC)sc1=Nc1ccc(F)c(F)c1,i,2.0,i,2.2
CCOC(=O)c1sc(NC(=O)CSc2n[nH]c(-c3ccccc3)n2)c(C#N)c1C,nt,i,77,i
NC(N)=NC(N)=Nc1ccc(SC(F)(F)F)cc1,nt,i,i,i
Cc1cc(C)c(C(N)=O)c(Nc2cccc3ccccc23)n1,i,i,62,i
O=C(NCCc1ccccc1)C1CCN(S(=O)(=O)c2cccc3nonc23)CC1,i,i,i,i
CCSc1ncc(/C=N/Nc2ccc(Cl)cc2)n1C,i,i,i,i
O=C(COC(=O)c1ccc([N+](=O)[O-])s1)Nc1ccccc1,nt,i,70,i
Cc1cccc(OCCCCCn2ccnc2)c1C,i,i,67,i
O=C(/C=C/Sc1ccccc1)c1ccccc1,i,1.4,i,2.1
COc1ccc(C2CC(c3ccccc3)=NN2C(=O)COC(=O)C2(C)CC2(Cl)Cl)cc1 (centres undefined),nt,nt,72,nt
CCN(CC)C(=O)C1CC(=O)N(c2ccc(F)c(Cl)c2)C1 (centres undefined),i,i,59,i
CCOC(=O)C1C(=O)C=C(Nc2ccccc2F)CC1c1ccccc1 (centres undefined),nt,i,i,i
C=CCOc1c(Br)cc(/C=N/Nc2ccc(C(=O)O)cc2)cc1OCC,nt,i,63,i
CCn1ccnc1CN(C)Cc1cn(-c2ccccc2)nc1-c1ccc(OC)cc1F,nt,nt,i,nt
